In PubChem BioAssay AID1347075 (National Center for Advancing Translational Sciences (NCATS), 2019):
Out of some 400,000 compounds screened, about 5,500 (1.4%) were called active. Not shown: some 9% with an inconclusive outcome. The full list was thinned out, with actives kept by preference. Unmarked numbers belong to inactive results. Calls come from the whole dose curve; as a rule, active = well fitted cell-killing curve with a large enough effect; inconclusive = small, poorly fitted or top-dose-only effect, or effect the other way; inactive = flat fitted curve, though single readings scatter.

Experiment: qHTS assay for MDR1-selective chemotherapeutics: Primary screen using the parental adenocarcinoma cell KB-3-1; note: nearly all actives have a fitted effect of over 60% in size
Conditions: KB-3-1 viability, CellTiter-Glo ATP luminescence, 72 h; series mostly up to 46.1 µM; activity change, negative = cytotoxic: at the top concentration
Method in brief: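 Using CellTiter-Glo luminescence, growth of non-resistant KB-3-1 adenocarcinoma cells is assessed 72 h after pin-tool compound addition at 37 °C. Normalized responses across the concentration series yield fitted curves.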
% is set by controls: 0 for no effect and ±100 for the full control effect; potency is the fitted concentration of half-maximal effect.

Structure (SMILES) | activity change, negative = cytotoxic [%] | Potency
CC1(C(=O)NCc2ccco2)Cc2c(-c3ccc4c(c3)OCO4)ccnc2O1 (stereo unspecified) | – | 2.59 µM (active)
COCCn1nnnc1C(c1cc2ccc(OC)cc2[nH]c1=O)N1CCc2ccccc2C1 (stereo unspecified) | 0.603 | –
O=C(CSc1nc2c(c(=O)[nH]1)CN(Cc1ccc(F)cc1)CC2)Nc1ccccc1Cl | -1.45 | –
CC(=O)c1sc(N2C(=O)c3oc4ccccc4c(=O)c3C2c2ccc(C)cc2)nc1C (stereo unspecified) | -14.2 | –
CCOc1ccc(NC(=O)Cn2cc(C(=O)c3ccc(C)cc3)c(=O)c3cc4c(cc32)OCCO4)cc1 | -2.29 | –
Nc1c(C(=O)NCc2ccccc2)nnn1Cc1cccc(Cl)c1 | – | 20.6 µM (active)
O=C(CSc1oc(-c2ccco2)nc1S(=O)(=O)c1ccc(Cl)cc1)c1ccccc1 | 2 | –
CCC1CN(S(=O)(=O)c2cc(-c3cc(C)no3)ccc2C)c2cc(C)ccc2O1 (stereo unspecified) | -0.508 | –
COc1ccccc1N1CCN(c2ccc(=O)n(CC(=O)NCc3ccc(OC(C)C)cc3)n2)CC1 | -17.2 | –
COc1ccc(CNC(=O)c2cc3cccc(OC)c3oc2=O)cc1 | 3.72 | –
CC(C)(C)OC(=O)NCCCCCNC(=O)c1nc[nH]c1C(=O)NCc1ccccc1 | 0.352 | –
O=C(Nc1nnc(Cc2ccc(Cl)cc2)s1)c1ccncc1 | 4.01 | –
Cc1ccc(Nc2ccc3cc(S(=O)(=O)N4CCCCC4)ccc3n2)cc1F | 1.58 | –
CC1(C)C=Cc2c(ccc(C(=O)/C=C/c3ccccc3)c2O)O1 | 9.25 | –
Cc1ccc(CS(=O)(=O)c2ncc(Cl)c(C(=O)Nc3nnc(C)s3)n2)cc1 | – | 20.6 µM (active)
Cc1ccc(CN2CCC(CNC(=O)c3cnn(-c4ccccc4Cl)c3C3CCN(C(=O)OC(C)(C)C)CC3)CC2)cc1 | -10 | –
COc1cc(NS(=O)(=O)c2cccs2)cc(OC)c1 | 7.71 | –
Cc1cccc(N2CCN(c3ccc(C(=O)O)cc3NC(=O)c3ccccc3F)CC2C)c1 (stereo unspecified) | 7.44 | –
COc1ccc(NC(=O)c2ccco2)cc1NC(=O)COc1ccc(C)c(C)c1 | -10.5 | –
COc1cccc(NC(=O)Cn2c(=O)cc(C)c3c(C)nn(-c4cccc(F)c4)c32)c1 | 4.05 | –
Cc1ccc2c(c1)-c1c(cnn1CC(=O)Nc1ccccc1C#N)CO2 | -1.57 | –

Structure (SMILES) | activity change, negative = cytotoxic [%] | Potency
COc1ccc(CCNc2ncnc3c2cnn3-c2ccc(C)cc2)cc1 | 6.58 | –
CC(C)(C)c1cc(C(=O)NN)n(Cc2ccc(Cl)cc2Cl)n1 | 4.9 | –
Cc1cccc(-n2c(=O)c3c(c4cc(C)ccc4n3C)n(CC(=O)Nc3ccccc3Cl)c2=O)c1 | -6.17 | –
CCOC(=O)C1C(C)C(C(C)(C)C)N(S(=O)(=O)c2ccc(C)cc2)C1c1ccccc1 (stereo unspecified) | – | 23.1 µM (active)
COC(=O)Nc1nc2ccc(Sc3ccccc3)cc2[nH]1 | – | 1.46 µM (active)
COc1cc(NC(=O)c2ccccc2)c(OC)cc1NC(=O)Cc1ccccc1 | 5.6 | –
C=CCSC1=C(C#N)C(c2cc(Br)c(O)c(OC)c2)CC(=O)N1 (stereo unspecified) | 2.37 | –
CCOc1cc(C2C(C(=O)OC)=C(C)NC3=C2C(=O)c2ccccc23)ccc1O (stereo unspecified) | 13.2 | –
CCOc1ccccc1NC(=O)Cn1nnc(C(=O)Nc2ccc(C)c(C)c2)c1N | 0.046 | –
CCOc1ccc(N=C2NC(=O)S/C2=C\c2ccc(O)cc2)cc1 | -1.86 | –
O=C(C[n+]1ccncc1)c1ccc2c(c1)CCCC2 | 7.96 | –
O=[N+]([O-])c1ccc(/C=C/c2ccc3cccnc3c2)cc1 | -25.6 | –
CC(C)(O)C#Cc1ccc(CN2CCC(CO)(CCc3ccccc3)CC2)cc1 | -3.77 | –
Cc1ccc(-c2cc(=O)c3ccc(F)cc3[nH]2)cc1 | 0 | –
Cc1ccc2nc(COc3cccc(NC(=O)c4ccccc4Cl)c3)cc(=O)n2c1 | -5.83 | –
CCCn1ccc2c(OCC(=O)NCc3ccc(F)cc3)cccc2c1=O | 2.13 | –
COc1ccccc1-n1c(-c2ccc(C)cc2)cn2c3c(=O)n(C)c(=O)n(C)c3nc12 | 16.8 | –
Cc1[nH]n(-c2cccc(Cl)c2)c(=O)c1/C=N/n1c(C)nc2ccccc2c1=O | – | 10.3 µM (active)
O=C(Nc1ccccc1F)c1ccc(S(=O)(=O)N2CCCCCC2)cc1 | -3.4 | –
COc1ccc(OC)c(C(c2nnnn2C(C)(C)C)N2CCc3ccccc3C2)c1 (stereo unspecified) | – | 23.1 µM (active)
CC1=NNC(=O)C1CCC(=O)N/N=C\c1ccc(Cl)c(Cl)c1 (stereo unspecified) | 23.2 | –

Structure (SMILES) | activity change, negative = cytotoxic [%] | Potency
COc1cccc(NC(=O)Nc2ccc3c(c2)N(C)C(=O)c2ccccc2S3)c1 | -10.8 | –
CCOc1cc(-c2nnc(SCC(=O)NC3CCCC3)nc2-c2ccc(OC)c(OCC)c2)ccc1OC | -2.41 | –
CCOc1ccc(-n2c(O)c(/C=N/Nc3nc(C)cc(C)n3)c3ccccc3c2=O)cc1 | – | 20.6 µM (active)
CCOC(=O)c1ccc(NC(=O)Cn2c(=O)cc(C)c3c(C)nn(-c4cccc(F)c4)c32)cc1 | 0.642 | –
O=C1O/C(=C\c2ccc(O)cc2)C(O)=C1c1ccc(O)cc1 | 7.22 | –
CC(NC(=O)CNC(=O)Cc1cccc2ccccc12)c1ccc(S(N)(=O)=O)cc1 (stereo unspecified) | -31.1 | –
COc1ccc(-n2c(SCC(=O)Nc3ccc(Cl)c(C)c3)nc3n[nH]c(C)c3c2=N)cc1 | -0.218 | –
CCC1CCCCN1Cc1c(O)ccc2c(=O)c(Oc3ccccc3Cl)c(C(F)(F)F)oc12 (stereo unspecified) | 1.37 | –
COc1ccc(S(=O)(=O)Nc2ccc3oc(C)c(C(C)=O)c3c2)cc1 | – | 3.26 µM (active)
CCCCCCCCn1c2c(c(=N)c3c1CCC3)CCCC2 | – | 0.411 µM (active)
O=C(CCS(=O)(=O)c1cc(Br)cc2c1N(C(=O)C1CC1)CC2)Nc1ccc(Br)cc1F | 6.15 | –
CCN(CC)S(=O)(=O)c1ccc(N(C)Cc2ccc(C(F)(F)F)cc2)nc1 | – | 10.3 µM (active)
COc1ccc(CCN2C(=O)N(c3cccc(OC)c3)C(=O)C2CC(=O)Nc2ccccc2)cc1 (stereo unspecified) | – | inactive
COc1ccc(C(=O)c2oc3ccccc3c2NC(=O)COc2cccc(C)c2)cc1 | 4.39 | –
Cc1cc(NC(=O)CSc2nc3c(cc2C#N)CCCCC3)no1 | – | 5.8 µM (active)
Cc1ccccc1-c1cc(C(=O)NCC2CC2)n(CC2CC(c3cccnc3)=NO2)n1 (stereo unspecified) | -0.87 | –
CC(=O)OC1=C(C(C)=O)N(Cc2ccccc2)S(=O)(=O)c2ccccc21 | -6.94 | –
COc1cccc(CNC(=O)C2CCC(CNS(=O)(=O)c3cccs3)CC2)c1 (stereo unspecified) | -2.65 | –
COc1ccc(CNc2nnnn2C)cc1 | 5.95 | –
